A short description of assay [1]: qHTS for Inhibitors of the Functional Ribonucleoprotein Complex (vRNP) of Lassa (LASV) Arenavirus: LASV Primary Screen - GLuc reporter signal (AID 1347082; calls by dose curve; tested in HEK293 reporter line; note: nearly all actives have a fitted effect of over 60% in size; note: potency is the fitted concentration of half-maximal effect; for activity change, negative = inhibition: % is set by controls: 0 for no effect and ±100 for the full control effect). (qHTS replaces the single test concentration by a dilution series.)
Assay [2] has as its target Nucleoprotein (Lymphocytic choriomeningitis virus (strain Armstrong)) (UniProt P09992). The experiment in a line: qHTS for Inhibitors of the Functional Ribonucleoprotein Complex (vRNP) of Lymphocytic Choriomeningitis Arenaviruses (LCMV): LCMV Primary Screen - GLuc reporter signal (AID 1347086). For activity change, negative = inhibition: % is set by controls: 0 for no effect and ±100 for the full control effect. Note: nearly all actives have a fitted effect of over 70% in size. Note: potency is the fitted concentration of half-maximal effect.
Assay [3] is described as follows: Cytotoxicity counterscreen for inhibitors of SARS-CoV-2 cell entry (AID 1645845). Note: nearly all actives have a fitted effect of over 50% in size. An outline of the steps:
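ATP-content luminescence (ATPLite 1step, 15 min RT) read after 48 h compound exposure of Expi293F cells stably expressing human ACE2; normalized to cells-only wells and media-only wells.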
(A counterscreen serves to expose hits that act by an unwanted route or on another target.)

Assay [4] can be described thus: Primary qHTS to identify inhibitors of SARS-CoV-2 cell entry (AID 1645846). Note: nearly all actives have a fitted effect of over 45% in size. Note: potency is the fitted concentration of half-maximal effect. Particulars: activity change, negative = inhibition: at 57.1 µM (top of the series) unless noted. An outline of the steps: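 Entry measured by luciferase signal 48 h after adding SARS-CoV-2-S pseudotyped MLV particles to HEK293-ACE2 cells preincubated 1 h with compounds. Normalisation: bald particles and spike particles.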

A further assay relates to CRL-7250. The experiment in a line: qHTS assay to identify novel small-molecules to repurpose for Merkel cell carcinoma treatment (AID 1296009; active = well fitted inhibition curve with a large enough effect; note: nearly all actives have a fitted effect of over 60% in size). Particulars: MCC and control cell lines, CellTiter-Glo viability, 72 h; series mostly up to 92 µM. Put shortly:
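Cell viability measured by CellTiter-Glo following 72 hr compound treatment at 37 degree celsius, with NPC and MIPE libraries tested in 8- and 11-point concentration series.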

Assay [5] in a line: qHTS for Inhibitors of the Functional Ribonucleoprotein Complex (vRNP) of Lassa (LASV) Arenavirus: Viability assay - alamar blue signal for LASV Primary Screen (AID 1347083; calls by dose curve; tested in HEK293 reporter line; note: nearly all actives have a fitted effect of over 80% in size; note: potency is the fitted concentration of half-maximal effect).
Assay [6] in a line: Primary qHTS for inhibitors of SARS-S pseudo-typed particle cell entry (AID 1479145). For activity change, negative = inhibition: % is set by controls: 0 for no effect and ±100 for the full control effect. Note: nearly all actives have a fitted effect of over 45% in size.
A short description of assay [7]: Primary qHTS for Huh7 cytotoxicity: counterscreen for inhibitors of MERS-S pseudotyped particle cell entry (AID 1479147). Particulars: outcome: dose series up to 57.1 µM unless noted.
Assay [8] is described as follows: Primary qHTS for inhibitors of MERS-S pseudo-typed particle cell entry (AID 1479149). Note: nearly all actives have a fitted effect of over 60% in size.
A short description of assay [9]: Primary qHTS for Vero E6 cytotoxicity: counterscreen for inhibitors of SARS-S pseudo-typed particle cell entry (AID 1479150). Particulars: outcome: dose series up to 57.1 µM unless noted.
The nature of assay [10]: Confirmatory qHTS for activators (rescue) of SARS-CoV-2 Cytopathic Effect (CPE) (AID 1508606). Note: potency is the fitted concentration of half-maximal effect; nearly all actives have a fitted effect of over 70% in size.
Assay [11] in a line: qHTS for Inhibitors of the Functional Ribonucleoprotein Complex (vRNP) of Lymphocytic Choriomeningitis Arenaviruses (LCMV): Viability assay - alamar blue signal for LCMV Primary Screen (AID 1347085; calls by dose curve; tested in HEK293 reporter line; note: potency is the fitted concentration of half-maximal effect; nearly all actives have a fitted effect of over 80% in size).
Assay [12] can be described thus: qHTS profiling of the MIPE4 collection as inhibitors of Plasmodium falciparum (3D7) proliferation (AID 743344; call rule not given here;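 note: scaled between DMSO vehicle wells and 0.29 µM artemisinin as full inhibition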). Particulars: P. falciparum 3D7 in erythrocytes, SYBR Green DNA fluorescence, 72 h; at 28.5 µM (top of the series) unless noted. An outline of the steps: (§1)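 Parasite DNA was quantified by SYBR Green I fluorescence (ex 485, em 535 nm) after overnight lysis in saponin/Triton buffer at room temperature. Cultures at 0.3% parasitemia and 2.5% hematocrit were first exposed to compound for 72 h at 37 C; signals were normalised to artemisinin (0.29 uM) and vehicle wells.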

Assay [13] in a line: qHTS profiling of the MIPE4 collection as inhibitors of Plasmodium falciparum (DD2) proliferation (AID 743345; call rule not given here). Particulars: P. falciparum Dd2 in erythrocytes, SYBR Green DNA, 72 h; at 28.5 µM (top of the series) unless noted. Put shortly: as §1
Assay [14] in a line: qHTS profiling of the MIPE4 collection as inhibitors of Plasmodium falciparum (DD2) proliferation (Rep 2) (AID 743346; call rule not given here). The following applies: P. falciparum Dd2 in erythrocytes, SYBR Green DNA, 72 h; at 28.5 µM (top of the series) unless noted. Put shortly:
as §1

Assay [15] in a line: qHTS profiling of the MIPE4 collection as inhibitors of Plasmodium falciparum (HB3) proliferation (AID 743347; call rule not given here;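 note: plate controls were DMSO vehicle wells for no effect and artemisinin wells for full effect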). The following applies: P. falciparum HB3 in erythrocytes, SYBR Green DNA, 72 h; at 28.5 µM (top of the series) unless noted. Put shortly: as §1
A short description of assay [16]: Confirmatory qHTS to identify inhibitors of SARS-CoV-2 cell entry (AID 1645844). Note: potency is the fitted concentration of half-maximal effect; nearly all actives have a fitted effect of over 45% in size. An outline of the steps:
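Luminescence entry read-out after 48 h: spike-pseudotyped MLV particles (Wuhan-Hu-1, 19-aa C-terminal truncation) added to compound-pretreated (1 h) HEK293-ACE2 cells; Data were normalised to bald PP and spike PP wells.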

The nature of assay [17]: VSVG counterscreen qHTS to identify inhibitors of SARS-CoV-2 cell entry (AID 1645847). Note: potency is the fitted concentration of half-maximal effect; nearly all actives have a fitted effect of over 65% in size. An outline of the steps:
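Luminescence read after 48 h infection at 37 C with VSV-G-pseudotyped MLV particles, following 1 h compound exposure of Expi293F cells stably expressing human ACE2; scaled between bald particle and VSV-G particle wells.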

In assay [18] the target is Bile acid receptor (Homo sapiens) (UniProt Q96RI1). The experiment in a line: qHTS assay for small molecule agonists of farnesoid X receptor signaling (AID 588527).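 Note: 0% = vehicle basal and 100% = reference agonist.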 The following applies: HEK293T FXR-UAS-bla, beta-lactamase ratio, 16 h; activation: stronger effect = higher value. Put shortly:
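FXR-UAS-bla HEK293T, 10% dialyzed FBS; cpds up to 92 uM titration, 16 h 37 C; CCF4 dye 2 h RT; fluorescence. Normalized to chenodeoxycholic acid 100 uM (100%) and DMSO (0%); Hill fit gives EC50, efficacy.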

Assay [19] in a line: Confirmatory qHTS for VERO E6 Cytotoxicity Assay: Counterscreen for SARS-CoV-2 CPE Assay (AID 1508605). Note: % is set by controls: 0 for no effect and ±100 for the full control effect; nearly all actives have a fitted effect of over 60% in size.

Values joined by “and” are separate entries in the source; they are usually repeats but may differ in a detail not shown here. Equal entries are not always repeated. Records with an inconclusive call do not appear. Active and inactive are the calls of the source. Unless noted, calls come from the whole dose curve. Bridge positions count the residues as written; N and C are the ends. Square brackets hold non-standard residues; d marks the D form. Peptide text beside a SMILES is read from it. * marks the point of attachment. ξ: configuration not given here. Octanoyl(6-Me) = CCC(C)CCCCC(=O)*; ξThr(3R) = C[C@@H](O)C(N)C(=O)O; dDab = NCC[C@@H](N)C(=O)O; Dab = NCC[C@H](N)C(=O)O

Chain of Nucleoprotein (Lymphocytic choriomeningitis virus (strain Armstrong)) (P09992 whole entry, looked up): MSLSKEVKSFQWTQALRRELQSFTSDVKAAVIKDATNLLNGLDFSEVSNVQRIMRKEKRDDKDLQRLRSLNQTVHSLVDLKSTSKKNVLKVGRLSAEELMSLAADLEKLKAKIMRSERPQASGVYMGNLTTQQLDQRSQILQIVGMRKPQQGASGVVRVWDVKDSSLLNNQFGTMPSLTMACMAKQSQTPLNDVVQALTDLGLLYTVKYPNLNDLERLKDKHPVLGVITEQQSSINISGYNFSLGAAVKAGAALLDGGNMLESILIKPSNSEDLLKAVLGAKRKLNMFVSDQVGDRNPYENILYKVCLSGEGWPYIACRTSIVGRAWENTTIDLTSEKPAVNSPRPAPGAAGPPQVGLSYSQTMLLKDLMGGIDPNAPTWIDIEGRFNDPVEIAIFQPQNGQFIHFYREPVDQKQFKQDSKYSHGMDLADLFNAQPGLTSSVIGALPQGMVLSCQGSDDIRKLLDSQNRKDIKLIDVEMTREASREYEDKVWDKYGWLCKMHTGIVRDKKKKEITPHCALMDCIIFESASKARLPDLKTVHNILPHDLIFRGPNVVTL
Chain of Bile acid receptor (Homo sapiens) (Q96RI1 whole entry, looked up): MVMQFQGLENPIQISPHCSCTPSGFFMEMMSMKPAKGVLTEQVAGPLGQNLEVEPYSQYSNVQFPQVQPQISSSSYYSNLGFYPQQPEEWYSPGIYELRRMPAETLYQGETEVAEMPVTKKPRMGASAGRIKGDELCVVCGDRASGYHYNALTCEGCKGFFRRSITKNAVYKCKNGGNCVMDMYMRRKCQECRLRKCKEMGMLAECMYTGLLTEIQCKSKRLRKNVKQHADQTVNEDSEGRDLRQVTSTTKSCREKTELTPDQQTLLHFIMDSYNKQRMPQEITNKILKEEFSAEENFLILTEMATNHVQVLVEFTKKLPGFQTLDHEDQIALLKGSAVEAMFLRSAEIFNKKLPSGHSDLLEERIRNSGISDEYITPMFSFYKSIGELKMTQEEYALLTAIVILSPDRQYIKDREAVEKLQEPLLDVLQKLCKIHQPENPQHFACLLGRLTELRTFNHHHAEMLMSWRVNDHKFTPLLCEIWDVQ

Regarding `C[C@](Cc1c[nH]c2ccccc12)(NC(=O)OC1C2CC3CC(C2)CC1C3)C(=O)NC[C@H](NC(=O)CCC(=O)O)c1ccccc1` (stereo partly drawn), the Potency entry (in [1]; in [2]; in [3]; in assay [4]; in the assay with CRL-7250) was “inactive” throughout.

Regarding `COc1ccc([C@@H]2CC(=O)c3c(O)cc(O[C@@H]4O[C@H](CO[C@@H]5O[C@@H](C)[C@H](O)[C@@H](O)[C@@H]5O)[C@@H](O)[C@H](O)[C@@H]4O)cc3O2)cc1O`, the Potency result in assay [1], in assay [5], in assay [2], in [6], in assay [8] and in assay [3] was “inactive” each time. In the assay on CRL-7250, the Potency entry is “inactive”. Further, the compound was called inactive in [7] and in [9]. In [4], the activity change, negative = inhibition was -5.46%.

Take `O=c1cc(-c2cccc3c2Sc2ccccc2S3)oc(N2CCOCC2)c1`: the Potency result (in [1]; in assay [2]; with CRL-7250) was “inactive” throughout. In addition, the Potency in assay [10] is 3.55 µM (active).

For `CNC(=O)c1ccc(N2C(=S)N(c3cnc(C#N)c(C(F)(F)F)c3)C(=O)C23CCC3)cc1F`, in assay [1], the Potency is 21.7 µM (active). The Potency result (in assay [3]; with CRL-7250) was “inactive” throughout. The activity change, negative = inhibition in assay [4] is -16.7%.

Turning to `CCC(C)CCCCC(=O)N[C@@H](CCN)C(=O)NC(C(=O)N[C@H](CCN)C(=O)N[C@@H]1CCNC(=O)C([C@@H](C)O)NC(=O)[C@@H](CCN)NC(=O)[C@@H](CCN)NC(=O)[C@@H](CC(C)C)NC(=O)[C@H](Cc2ccccc2)NC(=O)[C@H](CCN)NC1=O)[C@@H](C)O` (stereo partly drawn) ({Octanoyl(6-Me)}-[Dab][ξThr(3R)][dDab][dDab][Dab]F[dL][dDab][dDab][ξThr(3R)]; lactam 4-C), the Potency result (in assay [1]; in [3]; in [4]; with CRL-7250) was “inactive” throughout.

In the case of `COc1ccc(-c2cc(=O)c3c(O)cc(O)cc3o2)cc1O`, the Potency in [1] and in [2] was 24.3 µM (active) each time. The Potency entry (in assay [3]; in assay [4]; in the assay with CRL-7250) was “inactive” in each case.

As for `CC(C)c1cnn2c(NCc3ccccc3)cc(NCCCCCCN)nc12`, the Potency in assay [5] was 1.93 µM (active); in assay [11] it was 1.09 µM (active); in assay [2], 1.53 µM (active); in assay [10], 10 µM (active); in [4], 22.4 µM (active). The Potency entry in the assay on CRL-7250 is “inactive”.

Consider `CC=CCC(C)C(O)C1C(=O)NC(CC)C(=O)N(C)CC(=O)N(C)C(CC(C)C)C(=O)NC(C(C)C)C(=O)N(C)C(CC(C)C)C(=O)NC(C)C(=O)NC(C)C(=O)N(C)C(CC(C)C)C(=O)N(C)C(CC(C)C)C(=O)N(C)C(C(C)C)C(=O)N1C` (stereo not drawn), for which the Potency entry (in assay [5]; in the assay on CRL-7250) was “inactive” each time. In addition, the Potency in assay [2] is 13.7 µM (active).

Turning to `NC1=N[C@H]2[C@H](CS[C@H]2CCCCC(=O)O)N1`, the parasite growth, % of DMSO control in assay [12] was 88.8% [at 9.64 µM]. The compound also came in with a parasite growth remaining, % of DMSO control (lower = more inhibition) in assay [13] of 94.1% [at 9.64 µM]. Besides, the parasite growth, % of control (lower = inhibition) in [14] stood at 82% [at 9.64 µM]. Further, the growth, % of control in [15] was found to be 44.4% [at 9.64 µM]. In addition, the Potency entry (in assay [1]; in [5]; in assay [2]; in assay [3]; in the assay on CRL-7250) was “inactive” in each case. The activity change, negative = inhibition in assay [4] is -19.4% [at 27.1 µM].

On to `O=C1NC(=O)C(=Cc2cccc(C(F)(F)F)c2)S1`, for which the Potency in [5] was 13.7 µM (active). Further, the Potency result in the assay on CRL-7250 was “inactive”.

`N#Cc1c(N(CC(=O)O)CC(=O)O)sc(C(=O)O)c1CC(=O)O`: the Potency entry (in assay [1]; in assay [5]; in assay [2]; with CRL-7250) was “inactive” in each case. Moreover, the activity change, negative = inhibition in assay [6] was -19.2% [at 0.573 µM] (inactive). Besides, the outcome in assay [7] is “inactive [at 0.573 µM]”; in [9], “inactive [at 0.573 µM]”; in assay [3], “inactive [at 0.702 µM]”; in assay [4] it was “inactive [at 0.702 µM]”.

On to `O=C(O)c1ccc(Nc2ncc3c(n2)-c2ccc(Cl)cc2C(c2c(F)cccc2F)=NC3)cc1`, for which the Potency entry (in [1]; in assay [2]; in assay [3]; in the assay on CRL-7250) was “inactive” throughout. The results for the Potency in assay [5], in assay [16] and in [17] were 10.9 µM (active), 0.242 µM (active) and 1.08 µM (active), respectively.

Turning to `Nc1nc(=O)n([C@H]2C[C@H](O)[C@@H](CO)O2)cc1F`, the Potency was 0.769 µM (active) in assay [5], 1.93 µM (active) in assay [11], 0.0108 µM (active) in assay [16] and 0.0136 µM (active) in assay [17]. Moreover, the Potency result (in assay [3]; in the assay with CRL-7250) was “inactive” each time. Moreover, the activity change, negative = inhibition in [4] is -95.3%.

As for `NC(=O)c1ccc2nc(-c3ccc(Oc4ccc(Cl)cc4)cc3)[nH]c2c1`, the Potency in assay [5] was 0.769 µM (active). The Potency result (in assay [2]; in the assay on CRL-7250) was “inactive” throughout.

With `O=c1c(O)c(-c2ccc(O)cc2)oc2cc(O)cc(O)c12`, the activation in assay [18] is 0.454% (inactive) and 2.54% (inactive). The Potency entry (in [1]; in assay [5]; in [2]; in [3]; in assay [4]; in the assay with CRL-7250) was “inactive” throughout.

As for `NC(=O)c1cccc(-c2cccc(OC(=O)NC3CCCCC3)c2)c1`, in [12], the parasite growth, % of DMSO control came to 81%. Further, the parasite growth remaining, % of DMSO control (lower = more inhibition) in assay [13] was 98%. For the same compound, the parasite growth, % of control (lower = inhibition) in assay [14] worked out at 37.9%. In addition, the Potency in assay [5] is 4.32 µM (active); in assay [11], 8.63 µM (active); in assay [2] it was 6.85 µM (active). Also, the Potency result in the assay on CRL-7250 is “inactive”.

Take `Cc1c(NC(=O)c2ccc(C(C)(C)C)cc2)cccc1-c1cn(C)c(=O)c(Nc2ccc(C(=O)N3CCOCC3)cc2)n1`: the Potency result (in [1]; in assay [5]; in [2]; in [3]; in assay [4]; in the assay with CRL-7250) was “inactive” each time.

Turning to `Nc1ncnc2c1ncn2[C@@H]1O[C@H](CO)[C@@H](O)[C@@H]1O`, the Potency result (in assay [1]; in [5]; in assay [2]; in assay [3]; in the assay with CRL-7250) was “inactive” each time. Further, the Potency in assay [4] is 28.2 µM (active).

As to `COc1cccc([C@@H](C)NCCCc2ccccc2Cl)c1`, the Potency result (in assay [1]; in assay [5]; in assay [2]; in assay [19]; in assay [3]; in the assay with CRL-7250) was “inactive” in each case. For the same compound, the Potency was 10 µM (active) in [10] and 22.4 µM (active) in [4].

For the origin of these results see PubChem BioAssay (NCATS).
